Results filed as inconclusive are left out. Calls of active or inactive are those of the source.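 How the source made its calls, unless noted: active means percent response above a set limit, the screen-wide mean plus 3 SD (cut at about 130% in these data); inactive means the rest.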
What was measured:
[1] = rapamycin-like changes in RPL19A-GFP expression – cell-based, S. cerevisiae, multiplex flow cytometry, primary screen (AID 1862; in the data active means percent of DMSO control GFP below about 86%;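 further: lower values mimic rapamycin by blocking the RPL19A rise seen in DMSO cells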); details: S. cerevisiae RPL19A-GFP strain, flow cytometry fluorescence, 3 h; at 10 µM; stronger effect = lower value
[2] = TOR pathway GLN3 branch reporter MEP2-GFP changes – S. cerevisiae, multiplex flow cytometry, primary screen (AID 1867;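 active means GFP response, as percent of the DMSO control, above the screen-wide mean plus 3 SD, about 139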;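 further: median GFP channel fluorescence of barcode-gated MEP2-GFP cells measured by flow cytometry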); details: S. cerevisiae MEP2-GFP strain, 3 h, at 10 µM, stronger effect = higher value, 100% means same as DMSO wells
[3] = TOR pathway RTG branch CIT2 reporter changes – S. cerevisiae, GFP fusion, multiplex flow cytometry, primary screen (AID 1870);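 further: barcoded CIT2-GFP strain pooled with four other GFP strains with rapamycin as positive control; median GFP fluorescence per well over plate mean of DMSO wells so 100% = DMSO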; details: S. cerevisiae CIT2-GFP expression, 3 h, at 10 µM, stronger effect = higher value
[4] = TOR pathway LAP4-GFP level changes – S. cerevisiae, multiplex flow cytometry, primary screen (AID 1873;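 active means GFP signal, as percent of the solvent control, above the screen mean plus 3 SD, about 149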); details: S. cerevisiae LAP4-GFP expression, 3 h, at 10 µM, stronger effect = higher value
[5] = yeast AGP1-GFP level changes, GLN3 branch – cell-based, multiplex flow cytometry, S. cerevisiae, primary screen (AID 1887;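 active means GFP signal above the screen-wide mean plus 3 SD, that is over about 124.5% of the solvent control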;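 further: AGP1-GFP fusion strain of S. cerevisiae within a five-strain barcoded multiplex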); details: 3 h, at 10 µM, stronger effect = higher value
[6] = reduced mouse 2C T cell binding to pMHC/ICAM-1 vesicles – MLPCN validation set, flow cytometry, LFA-1/ICAM-1 modulator project, pilot screen (AID 2523;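 active means response below a set limit, under 55% cells CD8-positive and vesicle-bound, and CD8 cells' 90th-percentile brightness under 279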;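 on vesicle binding response: mean PE anti-B7-1 fluorescence of CD8+ cells relative to row control; 100% = QL9-loaded vesicles with DMSO vehicle in the same plate row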); details: 2C mouse CD8+ T cells, at 7 µM, stronger effect = lower value; double positive events: measured here: CD8+/vesicle+ event percentage
[7] = biological target: Integrin beta-1 (Homo sapiens) + Integrin alpha-4 (Homo sapiens) (UniProt P13612+P05556); assay: alpha4beta1 integrin LIBS antibody binding reduction – U937 cells, HUTS-21 mAb, flow cytometry, validation set, VLA-4 allosteric modulator project, pilot screen (AID 2674;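 active means inhibition above 50%, about 3 SD of the validation set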;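 further: antibody binding induced by the VLA-4 ligand LDV present at three times its Kd; 0% = LDV ligand with antibody and no compound and 100% = antibody without LDV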); details: HUTS-21 LIBS mAb binding, at 6.7 µM, stronger effect = higher value, binding induced by LDV ligand
Chain of Integrin beta-1 (Homo sapiens) + Integrin alpha-4 (Homo sapiens) (P05556 whole entry, looked up): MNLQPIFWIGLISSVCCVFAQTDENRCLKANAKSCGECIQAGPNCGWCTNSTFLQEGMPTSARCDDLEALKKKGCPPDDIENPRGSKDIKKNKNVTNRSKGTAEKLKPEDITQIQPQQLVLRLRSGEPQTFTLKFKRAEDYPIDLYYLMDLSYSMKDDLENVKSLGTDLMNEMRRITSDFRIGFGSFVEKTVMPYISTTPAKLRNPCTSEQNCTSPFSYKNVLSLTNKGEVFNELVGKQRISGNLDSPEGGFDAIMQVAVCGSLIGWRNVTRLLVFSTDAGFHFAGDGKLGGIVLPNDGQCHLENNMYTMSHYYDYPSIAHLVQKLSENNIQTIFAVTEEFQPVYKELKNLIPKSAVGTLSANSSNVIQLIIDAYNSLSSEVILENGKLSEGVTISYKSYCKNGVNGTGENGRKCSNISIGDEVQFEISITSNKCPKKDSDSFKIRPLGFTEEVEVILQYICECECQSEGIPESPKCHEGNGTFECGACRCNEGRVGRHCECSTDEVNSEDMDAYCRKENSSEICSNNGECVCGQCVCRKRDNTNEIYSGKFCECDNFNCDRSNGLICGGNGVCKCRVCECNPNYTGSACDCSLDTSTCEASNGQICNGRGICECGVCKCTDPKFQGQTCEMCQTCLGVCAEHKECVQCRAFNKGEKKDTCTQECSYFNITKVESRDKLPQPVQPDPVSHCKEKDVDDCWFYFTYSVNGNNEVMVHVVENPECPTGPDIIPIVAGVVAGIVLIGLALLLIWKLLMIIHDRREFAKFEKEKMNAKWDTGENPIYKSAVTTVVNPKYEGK
Chain of Integrin beta-1 (Homo sapiens) + Integrin alpha-4 (Homo sapiens) (P13612 whole entry, looked up): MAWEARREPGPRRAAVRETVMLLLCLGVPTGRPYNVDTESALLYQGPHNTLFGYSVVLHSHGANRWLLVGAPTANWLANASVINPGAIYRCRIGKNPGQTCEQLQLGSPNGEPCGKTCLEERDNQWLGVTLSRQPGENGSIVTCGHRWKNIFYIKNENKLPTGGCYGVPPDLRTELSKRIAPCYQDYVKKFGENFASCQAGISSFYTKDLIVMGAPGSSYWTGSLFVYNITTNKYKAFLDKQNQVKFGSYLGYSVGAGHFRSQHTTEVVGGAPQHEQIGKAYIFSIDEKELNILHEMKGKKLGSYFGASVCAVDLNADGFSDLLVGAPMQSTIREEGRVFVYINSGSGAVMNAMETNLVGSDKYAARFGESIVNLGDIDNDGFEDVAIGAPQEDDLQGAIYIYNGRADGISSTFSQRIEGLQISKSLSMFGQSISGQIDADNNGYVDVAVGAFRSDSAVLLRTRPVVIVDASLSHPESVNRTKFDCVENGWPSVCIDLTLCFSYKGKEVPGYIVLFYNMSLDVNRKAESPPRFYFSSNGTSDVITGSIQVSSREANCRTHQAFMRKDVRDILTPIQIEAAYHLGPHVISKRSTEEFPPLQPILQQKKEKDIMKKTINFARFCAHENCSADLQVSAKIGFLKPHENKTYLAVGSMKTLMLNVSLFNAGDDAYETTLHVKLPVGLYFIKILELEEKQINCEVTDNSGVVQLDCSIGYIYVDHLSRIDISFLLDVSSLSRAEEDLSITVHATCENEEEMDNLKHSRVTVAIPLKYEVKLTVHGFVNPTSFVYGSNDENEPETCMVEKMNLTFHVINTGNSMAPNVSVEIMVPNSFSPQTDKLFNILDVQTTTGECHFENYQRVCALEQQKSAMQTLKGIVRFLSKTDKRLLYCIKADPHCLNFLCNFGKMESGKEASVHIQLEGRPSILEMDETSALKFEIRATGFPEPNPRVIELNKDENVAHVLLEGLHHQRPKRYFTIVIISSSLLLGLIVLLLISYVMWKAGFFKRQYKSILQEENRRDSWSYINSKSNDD

[8] = calorie-restriction mimetic ROS inhibitors, yeast – validation compound set, pilot screen (AID 2706;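 active means superoxide response below 65% of plate, a cut near 3 SD across the whole screen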;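 further: yeast exposed to compound for one week at 30 degrees C before staining; 100% = mean of all compound wells on the same plate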); details: S. cerevisiae aging, superoxide DHE fluorescence; at 10 µM; stronger effect = lower value
[9] = biological target: Beta-adrenergic receptor kinase 1 (Homo sapiens) (UniProt P25098); assay: GRK2 binders displacing RNA aptamer, biochemical, validation, human GRK2, bead flow cytometry (AID 488806;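 active means aptamer binding inhibition above 30%, about 3 SD of noise from non-fluorescent compounds; inactive means inhibition at or below 30%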); details: bead-bound GRK2, FAM-aptamer displacement, at 10 µM, stronger effect = higher value
Chain of Beta-adrenergic receptor kinase 1 (Homo sapiens) (P25098 whole entry, looked up): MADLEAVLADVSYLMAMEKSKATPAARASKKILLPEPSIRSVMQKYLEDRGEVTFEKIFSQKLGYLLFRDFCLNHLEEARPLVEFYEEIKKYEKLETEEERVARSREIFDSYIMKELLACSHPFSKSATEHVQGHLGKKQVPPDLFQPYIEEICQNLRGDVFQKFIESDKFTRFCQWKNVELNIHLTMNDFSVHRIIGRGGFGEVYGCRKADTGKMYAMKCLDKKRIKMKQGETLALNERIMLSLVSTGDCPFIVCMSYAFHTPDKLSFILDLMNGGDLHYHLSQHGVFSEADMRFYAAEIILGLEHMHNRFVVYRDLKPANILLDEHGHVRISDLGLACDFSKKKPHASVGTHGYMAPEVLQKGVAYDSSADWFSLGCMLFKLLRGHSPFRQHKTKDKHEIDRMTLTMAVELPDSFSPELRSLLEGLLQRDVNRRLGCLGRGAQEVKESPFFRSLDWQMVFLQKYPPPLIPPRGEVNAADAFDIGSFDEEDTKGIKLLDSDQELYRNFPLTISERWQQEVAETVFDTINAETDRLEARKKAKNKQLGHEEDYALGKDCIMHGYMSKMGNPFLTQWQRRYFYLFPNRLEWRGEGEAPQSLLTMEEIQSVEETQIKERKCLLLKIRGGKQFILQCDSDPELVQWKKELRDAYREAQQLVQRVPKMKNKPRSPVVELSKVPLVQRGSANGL

[10] = biological target: Beta-2 adrenergic receptor (Homo sapiens) (UniProt P07550); assay: agonist-induced loss of surface beta2AR – cell-based, FAP fluorogen, flow cytometry, validation set, pilot screen (AID 504459;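 active means percent response above 42, roughly 3 SD of non-fluorescent test compounds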;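 further: agonist-driven loss of surface beta2AR via internalization measured by FAP dye flow cytometry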); details: Am2.2-beta2AR cells, at 10 µM, stronger effect = higher value
Chain of Beta-2 adrenergic receptor (Homo sapiens) (P07550 whole entry, looked up): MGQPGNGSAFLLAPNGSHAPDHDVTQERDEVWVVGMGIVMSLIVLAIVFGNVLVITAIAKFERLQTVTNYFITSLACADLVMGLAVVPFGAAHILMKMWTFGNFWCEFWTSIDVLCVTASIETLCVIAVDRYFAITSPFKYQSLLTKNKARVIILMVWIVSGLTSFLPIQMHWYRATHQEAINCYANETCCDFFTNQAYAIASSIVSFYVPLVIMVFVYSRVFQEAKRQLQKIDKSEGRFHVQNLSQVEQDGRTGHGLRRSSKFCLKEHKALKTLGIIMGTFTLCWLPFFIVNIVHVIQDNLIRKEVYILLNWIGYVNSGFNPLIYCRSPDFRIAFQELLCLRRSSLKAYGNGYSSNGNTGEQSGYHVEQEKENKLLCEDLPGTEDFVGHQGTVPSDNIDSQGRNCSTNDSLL

[11] = biological target: AP-2 complex subunit beta (Homo sapiens) (UniProt P63010); assay: beta-arrestin/AP2 interaction blockers – biochemical, validation set, GST-AP2 beads, flow cytometry, pilot screen (AID 504541;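 active means inhibition above 54%, about 3 SD of non-fluorescent compounds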;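 further: AP2 carries R879A mutation and is captured from E. coli lysate; bead-bound FITC arrestin peptide fluorescence measuring arrestin peptide binding to AP2; 0% = DMSO wells and 100% = excess unlabeled arrestin peptide control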); details: FITC arrestin peptide, at 10 µM, stronger effect = higher value, AP2 beta2 appendage fragment, R879A mutant
Chain of AP-2 complex subunit beta (Homo sapiens) (P63010 whole entry, looked up, the tested form may be a part, one chain of several): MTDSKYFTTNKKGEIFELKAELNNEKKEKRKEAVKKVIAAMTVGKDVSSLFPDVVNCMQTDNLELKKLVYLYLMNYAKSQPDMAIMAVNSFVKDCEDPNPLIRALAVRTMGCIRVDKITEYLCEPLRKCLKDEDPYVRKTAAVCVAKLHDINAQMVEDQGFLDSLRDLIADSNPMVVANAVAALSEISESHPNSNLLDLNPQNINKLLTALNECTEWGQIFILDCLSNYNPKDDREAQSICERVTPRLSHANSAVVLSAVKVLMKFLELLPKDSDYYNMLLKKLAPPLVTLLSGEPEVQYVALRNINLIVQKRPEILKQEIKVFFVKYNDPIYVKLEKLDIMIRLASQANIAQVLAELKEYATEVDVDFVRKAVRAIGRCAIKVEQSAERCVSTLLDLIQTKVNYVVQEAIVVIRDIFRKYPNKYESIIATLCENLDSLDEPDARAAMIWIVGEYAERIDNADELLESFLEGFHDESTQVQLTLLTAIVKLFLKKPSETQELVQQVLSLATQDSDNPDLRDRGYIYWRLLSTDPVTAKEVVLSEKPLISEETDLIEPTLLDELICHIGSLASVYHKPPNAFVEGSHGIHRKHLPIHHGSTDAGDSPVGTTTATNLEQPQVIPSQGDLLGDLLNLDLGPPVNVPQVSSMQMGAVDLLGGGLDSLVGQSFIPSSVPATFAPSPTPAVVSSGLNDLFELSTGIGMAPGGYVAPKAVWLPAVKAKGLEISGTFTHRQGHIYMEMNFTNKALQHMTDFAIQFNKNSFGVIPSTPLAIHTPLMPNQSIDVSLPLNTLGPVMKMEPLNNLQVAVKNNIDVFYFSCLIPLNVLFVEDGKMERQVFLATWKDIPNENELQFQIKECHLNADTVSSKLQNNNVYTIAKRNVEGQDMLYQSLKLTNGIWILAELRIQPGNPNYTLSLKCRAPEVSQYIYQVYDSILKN

[12] = cytosolic pH regulators acting via V-ATPase – S. cerevisiae, pHLuorin, HTS validation (AID 504600; in the data active means response above about 15%;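 further: plate controls were DMSO for no effect and reference compound for full effect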); details: V-ATPase proton transport, at 10 µM, stronger effect = higher value
[13] = tested on: anti-desmoglein-3 scFv antibody binding to human DSG3; assay: blockers of pathogenic pemphigus antibody–desmoglein-3 binding – biochemical, validation compound set, bead-based, flow cytometry, pilot screen (AID 588368;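 active means binding below the plate cutoff, the plate median minus 3 SD, with a reading above zero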;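 further: signal is the median channel fluorescence of bead-bound GFP antibody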); details: Protein G beads, DSG3-Fc, scFv-GFP binding, at 10 µM, stronger effect = lower value
[14] = Nile Red efflux blockade in pump-expressing yeast – validation compound set, multiplex, phenotypic, pilot screen (AID 588506;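 active means efflux inhibition above 0.42, the validation set average plus 4 SD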;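 further: Nile Red retained in cells so higher fluorescence means more efflux inhibition; 0 = negative control wells and 1 = enniatin B 25 µM full block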); details: S. cerevisiae pump-expressing triplex, Nile Red efflux flow cytometry; at 10 µM; stronger effect = higher value; the pumps come from Candida albicans
[15] = biological target: ATP-binding cassette sub-family B member 6 (Homo sapiens) (UniProt Q9NP58); assay: blockers of ABCB6-driven porphyrin uptake – K562-ABCB6 cells, flow cytometry, validation set, pilot screen (AID 588550;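 active means inhibition above the screen-wide mean plus 3 SD, about 51%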;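 further: 0% = DMSO wells and 100% = benzethonium chloride 70 µM positive control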); details: K562-ABCB6 porphyrin accumulation, 1 h, at 10 µM, stronger effect = higher value
Chain of ATP-binding cassette sub-family B member 6 (Homo sapiens) (Q9NP58 whole entry, looked up): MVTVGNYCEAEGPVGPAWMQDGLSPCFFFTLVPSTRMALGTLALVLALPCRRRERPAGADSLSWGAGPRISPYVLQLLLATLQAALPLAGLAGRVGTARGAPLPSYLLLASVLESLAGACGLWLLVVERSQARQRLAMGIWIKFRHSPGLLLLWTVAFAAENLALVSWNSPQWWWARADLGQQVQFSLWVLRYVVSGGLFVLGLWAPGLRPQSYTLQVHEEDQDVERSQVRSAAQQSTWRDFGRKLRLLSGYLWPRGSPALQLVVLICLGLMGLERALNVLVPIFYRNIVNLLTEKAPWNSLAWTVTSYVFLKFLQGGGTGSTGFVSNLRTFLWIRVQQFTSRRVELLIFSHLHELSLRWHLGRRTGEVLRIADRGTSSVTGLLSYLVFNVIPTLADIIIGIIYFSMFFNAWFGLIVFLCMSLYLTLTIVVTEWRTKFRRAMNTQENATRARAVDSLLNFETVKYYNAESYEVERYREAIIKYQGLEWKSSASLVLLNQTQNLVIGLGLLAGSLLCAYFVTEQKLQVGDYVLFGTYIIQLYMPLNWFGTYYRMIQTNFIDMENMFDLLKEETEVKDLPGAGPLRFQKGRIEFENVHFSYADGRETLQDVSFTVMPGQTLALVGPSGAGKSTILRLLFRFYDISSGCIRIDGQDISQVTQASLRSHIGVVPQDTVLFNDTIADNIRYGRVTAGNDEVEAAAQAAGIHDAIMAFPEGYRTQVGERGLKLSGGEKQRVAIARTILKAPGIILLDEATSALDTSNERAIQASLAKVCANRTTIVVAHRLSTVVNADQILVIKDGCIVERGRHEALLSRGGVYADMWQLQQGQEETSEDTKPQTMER

[16] = AML differentiation inducers, ER-HoxA9 marrow cells – cell-based, GFP/MAC1 double positive, flow cytometry, validation set, primary screen (AID 588685;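 active means differentiation response of at least 50%, scaled between solvent and reference control, from cells with both markers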;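 further: compound exposure lasts four days before antibody staining and flow analysis; 0% = DMSO wells and 100% = 5 µM fulvestrant positive control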); details: stronger effect = higher value, normalized: vehicle 0, fulvestrant 100

Row | Structure (SMILES) | percent of DMSO control GFP [1] | GFP response vs DMSO [2] | percent response of DMSO control [3] | GFP response vs DMSO [4] | GFP response, % of DMSO [5] | double positive events [6] [%] | vesicle binding response [6] | inhibition [7] | superoxide response (% of plate) [8] | aptamer binding inhibition [9] | response [10] | inhibition [11] | response [12] | binding (% of control) [13] | efflux inhibition (fraction of control) [14] | inhibition [15] | differentiation response [16]
1 | CSCC[C@H](NC(=O)NC1CCCC1)C(=O)O | 89.8% (inactive) | 113% (inactive) | 99.2% (inactive) | 75.4% (inactive) | 89.6% (inactive) | 70.2 | 233% (inactive) | 8.4% (inactive) | 113% (inactive) | 3% (inactive) | -7.36% (inactive) | -9.17% (inactive) | 1.23% (inactive) | 101% (inactive) | 0.34 (inactive) | 13% (inactive) | 0.82% (inactive)
2 | Cc1c(O)c(=O)ccn1C | 90.4% (inactive) | 121% (inactive) | 103% (inactive) | 76.5% (inactive) | 95.4% (inactive) | 64.3 | 412% (inactive) | 6.46% (inactive) | 99.1% (inactive) | 1% (inactive) | -11.3% (inactive) | -9.42% (inactive) | 3.11% (inactive) | 102% (inactive) | 0.27 (inactive) | 9% (inactive) | -3.28% (inactive)
3 | O=C(Nc1ccc(N2CCOCC2)cc1)c1ccc(-c2ccccc2[N+](=O)[O-])o1 | 102% (inactive) | 102% (inactive) | 106% (inactive) | 96.5% (inactive) | 98.8% (inactive) | 68.5 | 132% (inactive) | 3.98% (inactive) | 99.9% (inactive) | 5% (inactive) | 8.71% (inactive) | -4.06% (inactive) | 1.65% (inactive) | 97.9% (inactive) | 0.07 (inactive) | 6% (inactive) | -1.88% (inactive)
4 | NS(=O)(=O)c1ccc(CNC(=O)c2cc(-c3ccccc3)nc3ccccc23)cc1 | 98.8% (inactive) | 109% (inactive) | 104% (inactive) | 95.3% (inactive) | 97.5% (inactive) | 59.3 | 220% (inactive) | -7.72% (inactive) | 104% (inactive) | 2% (inactive) | -8.54% (inactive) | 16% (inactive) | -3.46% (inactive) | 98% (inactive) | -0.1 (inactive) | 1% (inactive) | 5.13% (inactive)
5 | CCC(CO)NCCNC(CC)CO (stereo not drawn) | 95.5% (inactive) | 139% (inactive) | 101% (inactive) | 87.5% (inactive) | 97.7% (inactive) | 66.7 | 133% (inactive) | 4.52% (inactive) | 91.3% (inactive) | -1% (inactive) | 3.66% (inactive) | 33.3% (inactive) | -3.71% (inactive) | 103% (inactive) | -0.28 (inactive) | 114% (active) | -1.64% (inactive)
6 | COc1cc2c(cc1NCc1ccc3c(c1)OCO3)oc1ccccc12 | 99.6% (inactive) | 133% (inactive) | 112% (inactive) | 88% (inactive) | 89.4% (inactive) | 64 | 167% (inactive) | 1.61% (inactive) | 99.1% (inactive) | 0% (inactive) | 4.3% (inactive) | 47.4% (inactive) | 8.06% (inactive) | 103% (inactive) | 0.37 (inactive) | 0% (inactive) | 8.19% (inactive)
7 | O=C(O)CCCCCN1C(=O)C(=O)/C(=C(/O)c2ccccc2)C1c1ccccc1 (stereo not drawn) | 99.5% (inactive) | 97.4% (inactive) | 98.6% (inactive) | 119% (inactive) | 102% (inactive) | 63.1 | 212% (inactive) | -5.89% (inactive) | 103% (inactive) | 7% (inactive) | -2.6% (inactive) | -10.9% (inactive) | -1.69% (inactive) | 98% (inactive) | -0.06 (inactive) | 7% (inactive) | 7.2% (inactive)
8 | CNc1c2c(nn1C)CCCC2 | 104% (inactive) | 97.7% (inactive) | 106% (inactive) | 97% (inactive) | 106% (inactive) | 62.2 | 126% (inactive) | 1.59% (inactive) | 115% (inactive) | 5% (inactive) | 1.87% (inactive) | -17.3% (inactive) | -7.05% (inactive) | 101% (inactive) | -0.19 (inactive) | -3% (inactive) | -3.11% (inactive)
9 | CC(=O)C1=C(O)C(=O)OC1c1ccc(C)cc1 (stereo not drawn) | 97.1% (inactive) | 119% (inactive) | 91% (inactive) | 132% (inactive) | 106% (inactive) | 61 | 147% (inactive) | 17.3% (inactive) | 103% (inactive) | 2% (inactive) | -1.67% (inactive) | 21.9% (inactive) | -0.38% (inactive) | 101% (inactive) | -0.06 (inactive) | 7% (inactive) | 5.6% (inactive)
